Counter-ions that a name gives are not always drawn. ± gives the standard deviation of the averaged measurements.

The subject of this experiment is Toxoplasma gondii RH (in HFF). Briefly: parasite growth relative to the screen mean (all compounds = 100%); higher = less inhibition of parasite growth. The conditions noted are these: 5 µM; 72 h; oxygen 21 %. Put shortly: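 Library compounds (10 mM DMSO stocks) were pin-transferred to 5 µM final onto confluent human foreskin fibroblasts in 96-well plates, then infected within 2 h with RH β-Gal–GFP Toxoplasma (MOI 1:5) and grown 72 h at 21% O2. Parasite number came from a CPRG β-Gal assay against in-plate standard curves. Growth is expressed relative to the screen mean (all compounds = 100%), averaged over two screens. Uninfected host-cell viability was checked by CellTiter-Blue.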
The compound `O=C(CCCCCN1C(=O)c2cccc3cccc(c23)C1=O)NO` [Scriptaid] registered a parasite growth below 0%. Next, `OCc1cc(C(O)CNCCCCCCOCCCCc2ccccc2)ccc1O` (stereo not drawn) [Salmeterol]: 14.4 ± 11%; `Cn1cnnc1Sc1c([N+](=O)[O-])ncn1C`: 131 ± 11%; `O=C(NCCCCCCNC(=O)ON=C1CCCCC1)ON=C1CCCCC1`: 28.7 ± 2.9%. In the case of `c1ccc(COCCCc2c[nH]cn2)cc1` [Proxyfan Oxalate], the parasite growth came out at 112 ± 18%. Next, `NC(=O)OCC(COC(N)=O)c1ccccc1` [Felbamate]: 85.9 ± 60%. In the case of `O=C1C(SCCO)=C(SCCO)C(=O)c2ccccc21` it was 180 ± 14%; in that of `OC(CNCC(O)C1CCc2cc(F)ccc2O1)C1CCc2cc(F)ccc2O1` (stereo not drawn) [Nebivolol hydrochloride], 46 ± 23%; in that of `N[C@@H](C(=O)O)c1ccc(O)c(C(=O)O)c1` [(R)-3-Carboxy-4-hydroxyphenylglycine], 148 ± 15%. Regarding `O=C(NCCCCN1CCN(c2cccc(Cl)c2Cl)CC1)c1ccc2c(c1)Cc1ccccc1-2`, the parasite growth amounted to 92.71 ± 0.75%. In the case of `O=C(O)c1ccccc1Nc1cccc(OCc2ccc3ccccc3n2)c1` [SR 2640 hydrochloride] it was 135 ± 9.3%; in that of `COc1cc(N)c(Cl)cc1C(=O)OCCCN1CCCCC1`, 109 ± 2.2%.

Turning to `O=C1CC2(CCCC2)CC(=O)N1CCNCC1COc2ccccc2O1` (stereo not drawn), the parasite growth worked out at 152 ± 13%. Next, `CCN(CC)CCOc1ccc(Cc2ccccc2)cc1` [DPPE fumarate]: 75.7 ± 1.7%; `Nc1nc(F)nc2c1ncn2[C@@H]1O[C@H](CO)[C@@H](O)[C@@H]1O` [Fludarabine]: 102 ± 10%.

For the compound `COc1ccccc1N1CCN(CCCCNC(=O)c2ccc(-c3ccc(C(C)=O)cc3)cc2)CC1`, the parasite growth turned out to be 156 ± 28%. In the case of `C[C@H](NC[C@H](O)CP(=O)(O)Cc1ccccc1)c1ccc(Cl)c(Cl)c1` it was 108.5 ± 0.57%; in that of `CCCCNc1c(C(=O)OCC)c(C)nc2c1cnn2CC` [Tracazolate hydrochloride], 109 ± 5.9%.

`CC(=N)NCc1cccc(CN)c1` [1400W dihydrochloride] showed a parasite growth of 74 ± 48%.

`COC(=O)c1sccc1S(=O)(=O)Nc1ccc(Nc2ccccc2)cc1OC` registered a parasite growth of 64 ± 25%. Turning to `COc1ccc(NC(=O)c2cc(OCCCN(C)C)nn2Cc2ccccc2)cc1` [CFM 1571 hydrochloride], the parasite growth was 106 ± 4.8%.

Regarding `CC#CCOC(=O)C1=CCCN(C)C1` [Arecaidine but-2-ynyl ester tosylate], the parasite growth came to 144 ± 12%.

`CN(C)CCCCSC(=N)N` showed a parasite growth of 93.3 ± 15%. Turning to `CC(C)SC(=N)N` [S-Isopropylisothiourea hydrobromide], the parasite growth turned out to be 97.1 ± 3.1%.

Take `CC1(C)O[C@@H]2[C@@H](CO[C@@]3(COS(N)(=O)=O)OC(C)(C)O[C@@H]23)O1` [Topiramate]: the parasite growth was 112 ± 8.3%. Next, `CC(=O)NNC(=O)N1Cc2ccccc2Oc2ccc(Cl)cc21`: 136 ± 40%; `COC1(C2=NCCN2)COc2ccccc2O1` (stereo not drawn): 136 ± 3.9%; `CC(C)N(CCC(=O)c1ccc2ccccc2c1)Cc1ccccc1`: 77.6 ± 4.8%. In turn, `NCC(O)(CS(=O)(=O)O)c1ccc(Cl)cc1` (stereo not drawn) [2-Hydroxysaclofen] yielded a parasite growth of 132 ± 20%.

As to `Cc1c(OCC(F)(F)F)ccnc1C[S+]([O-])c1nc2ccccc2[nH]1` (stereo not drawn) [Lansoprazole], the parasite growth worked out at 124 ± 9.3%. In the case of `C[C@@H](CN1CC(=O)NC(=O)C1)N1CC(=O)NC(=O)C1` [Dexrazoxane hydrochloride] it was 102 ± 13%; in that of `O=C(COc1cccc2c(=O)[nH]ccc12)c1ccccc1`, 92.69 ± 0.78%; in that of `COc1ccc(-c2nc(C(=O)N3CCN(C)CC3)sc2-c2ccc(OC)cc2)cc1`, 112 ± 21%. In the case of `COc1cc2c(cc1OC)-c1c/c(=N\c3c(C)cc(C)cc3C)n(C)c(=O)n1CC2` [Trequinsin hydrochloride] it was 124 ± 37%; in that of `Nc1nc2c(ccc3ccccc32)s1`, 158 ± 11%. Next, `O=C1c2ccccc2C(Cc2ccnc(F)c2)(Cc2ccnc(F)c2)c2ccccc21`: 102 ± 14%.

Consider `C[C@@H]1C[C@H]2[C@@H]3CCC4=CC(=O)C=C[C@]4(C)[C@@]3(F)[C@@H](O)C[C@]2(C)[C@@]1(O)C(=O)CO` [Dexamethasone], for which the parasite growth is 141 ± 12%. As to `Cc1cccc(C#Cc2ccccc2)n1` [MPEP hydrochloride], the parasite growth came to 101 ± 37%.
